MEP2 TOR yeast: alters MEP2-GFP fluorescence in TOR pathway yeast screen; 330,000 tested, 0.51% active; S. cerevisiae MEP2-GFP strain, flow cytometry GFP, 3 h; 100% = DMSO control level; GFP response vs DMSO, % at 10 µM;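 active = GFP response versus DMSO above a set limit, roughly screen mean plus 3 SD, cut at about 180% in these data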;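 also: median GFP fluorescence of the barcode-gated MEP2-GFP cells per well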
RPL19A-GFP yeast: alters RPL19A-GFP fluorescence in TOR pathway yeast screen | S. cerevisiae RPL19A-GFP strain, flow cytometry, 3 h; stronger effect = lower value | percent response vs DMSO, % at 10 µM | 330,000 tested, 0.3% active | AID 2025;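 active = percent response vs DMSO below 50%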;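 also: median channel GFP fluorescence of the barcoded RPL19A-GFP strain; ratio of sample median GFP to plate DMSO average so 100% = DMSO; lower means less RPL19A-GFP as with rapamycin TOR inhibition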
LAP4 TOR yeast: alters LAP4-GFP fluorescence in TOR pathway yeast screen; S. cerevisiae LAP4-GFP multiplex, flow cytometry GFP, 3 h; median GFP as percent of DMSO wells; GFP response vs DMSO, % at 10 µM; 320,000 tested, 0.34% active;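 active = GFP response vs DMSO above a set limit, about the screen mean plus 3 SD, cut at about 150% in these data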
AGP1 TOR yeast: alters AGP1-GFP fluorescence in TOR pathway yeast screen; GFP response vs DMSO, % at 10 µM; 320,000 tested, 0.02% active; S. cerevisiae AGP1-GFP multiplex flow cytometry, 3 h; GFP as percent of DMSO wells;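 active = GFP response relative to DMSO above a set limit, near screen average plus 3 SD, cut at about 150% in these data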;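 also: median GFP channel fluorescence of the gated AGP1 strain per well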
CIT2 TOR yeast: modulators of TOR pathway CIT2-GFP in S. cerevisiae. S. cerevisiae CIT2-GFP strain, flow cytometry, 3 h; 100 means same as DMSO wells. GFP response vs DMSO, % at 10 µM. 320,000 tested, 0.065% active. AID 2029;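 active = GFP response relative to DMSO above a set limit, near the screen mean plus 3 SD, cut at about 150% in these data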;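 also: ratio of well median GFP fluorescence to mean of DMSO wells on the plate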
Efflux pump mplx: antifungal efflux pump inhibition, Nile Red retention; S. cerevisiae Candida pump triplex; inhibition, % at 10 µM; 330,000 tested, 0.44% active;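 active = plate passing quality check with inhibition over a set limit, or well fluorescence over plate mean plus 4 SD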;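 also: Nile Red retained in pooled yeast measured as flow cytometry median fluorescence; 0% = buffer negative control and 100% = Enniatin B positive control; higher means more Nile Red kept so more efflux inhibition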
LAP4-GFP pick2: yeast LAP4-GFP modulation, second cherry pick; shares compounds with LAP4 TOR yeast; S. cerevisiae LAP4-GFP strain, flow cytometry GFP, 3 h; GFP response vs DMSO, % at 10 µM; 590 tested, 20% active; AID 2621;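 active = GFP signal as percent of the solvent control above about 150%, meaning raised reporter expression, limit read from the data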;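 also: ratio of well median GFP fluorescence to plate DMSO mean so 100% = DMSO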
MEP2 cherry2: second confirmation of modulators of TOR reporter MEP2-GFP in yeast. shares compounds with LAP4 TOR yeast. GFP response vs DMSO, % at 10 µM. S. cerevisiae MEP2-GFP strain, flow cytometry GFP, 3 h. 590 tested, 10% active;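 active = GFP signal above 150% of the solvent control wells, that is a rise of more than half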;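 also: median channel GFP fluorescence of all gated yeast cells per well; ratio of median GFP to plate DMSO average so 100% = DMSO level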
RPL19A GFP CP2: second confirmation of modulators of TOR reporter RPL19A-GFP in yeast | shares compounds with LAP4 TOR yeast | S. cerevisiae RPL19A-GFP strain, flow cytometry GFP, 3 h; stronger effect = lower value; 100% means same as DMSO wells | GFP response vs DMSO, % at 10 µM | 590 tested, 3% active | AID 2623;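 active = under 65% GFP response relative to DMSO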;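 also: median GFP channel fluorescence per well over the all cells gate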
CIT2 GFP CP2: second confirmation of modulators of TOR reporter CIT2-GFP in yeast; GFP response vs DMSO, % at 10 µM; AID 2624; S. cerevisiae CIT2-GFP strain, flow cytometry GFP, 3 h; DMSO control wells read 100%; shares compounds with LAP4 TOR yeast; 590 tested, 8% active;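 active = GFP response vs DMSO above about 150%, limit read from the data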;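 also: median green fluorescence per well over all gated yeast cells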
AGP1 GFP CP2: reconfirmed modulator of AGP1-GFP TOR reporter in yeast | 590 tested, under 10 active | AID 2643 | shares compounds with LAP4 TOR yeast | percent response vs DMSO, % at 10 µM | S. cerevisiae AGP1-GFP strain, flow cytometry GFP, 3 h;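 active = over 150 percent of DMSO response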;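 also: median GFP channel fluorescence over all cells without mother daughter split; sample median GFP divided by mean DMSO control so 100% equals DMSO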
Yeast autofluor: compound is autofluorescent in yeast s288c cells. shares compounds with LAP4 TOR yeast. S. cerevisiae s288c, 520 nm autofluorescence, flow cytometry, 3 h; stronger effect = higher value; zero means same as solvent-only cells. fluorescence change (kMESF span) at 33 µM. 610 tested, under 10 active. AID 2757;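 active = fluorescence span over the dose series, or activity score, above about 33, limit read from the data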
s288c autofl DR: TOR screen hit shows autofluorescence in yeast s288c | shares compounds with LAP4 TOR yeast | 110 tested, under 10 active | fluorescence change (span) at 33 µM | S. cerevisiae s288c parental, compound autofluorescence, flow cytometry, 3 h;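 active = fluorescence change span, or the activity score built from it, above 25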
TORC1 bypass: stops wildtype yeast growth while TORC1 bypass cells still grow. shares compounds with LAP4 TOR yeast. S. cerevisiae BY4741 spot growth rating, 48-72 h; stronger effect = lower value. growth rating (0-3) at 30 µM. 120 tested, under 10 active;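 active = growth rating at most 1 for wild type yeast while the TORC1 bypass strain still grows fully, rated 3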
* hit, by the source's call; ? = inconclusive; . = no result shown. Sampled rows, rich in hits. Any-hit rate of the full collection: about 1.3%.

SMILES | MEP2 TOR yeast | RPL19A-GFP yeast | LAP4 TOR yeast | AGP1 TOR yeast | CIT2 TOR yeast | Efflux pump mplx | LAP4-GFP pick2 | MEP2 cherry2 | RPL19A GFP CP2 | CIT2 GFP CP2 | AGP1 GFP CP2 | others
CC(C)c1cc(-c2cc(C(=O)Nc3ccccc3)on2)nc(NCC2CC2)n1 | 107 | 92 | 104 | 91 | 80 | 0 | 99 | 106 | 100 | 93 | 99
COc1ccc(NC(=O)Cc2ccccc2)cn1 | 105 | 101 | 110 | 107 | 98 | 0 | . | . | . | . | .
CC(NC(=O)c1ccccc1)c1nnc(SCC(=O)NC2CCCC2)n1C (configuration not stated) | 107 | 102 | 95 | 99 | 103 | 0 | . | . | . | . | .
O=C(NCc1ccc2c(c1)OCO2)c1c(O)c2cccc3c2n(c1=O)CCC3 | 102 | 94 | 93 | 94 | 92 | 0 | . | . | . | . | .
COc1cc(/C=C2\CCn3c2nc2cc(C(=O)O)ccc2c3=O)ccc1OC(F)F | 107 | 106 | 94 | 96 | 104 | 0 | . | . | . | . | .
CC(C)CC(=O)Nc1ccc2c(c1)OCO2 | 106 | 104 | 109 | 95 | 96 | 0 | . | . | . | . | .
Cc1cc(Br)c2c(c1)/C(=C/C(=O)c1cccs1)C(=O)N2 | 90 | 82 | 112 | 87 | . | 0 | . | . | . | . | . | Yeast autofluor=-0.2
O=C(NCc1ccc(F)cc1)C1CCN(S(=O)(=O)N2CCCC2)CC1 | ? | ? | ? | ? | ? | 0 | . | . | . | . | .
O=C(COc1ccccc1)N1CCN(c2ncnc3c2cnn3-c2ccccc2)CC1 | 190* | 94 | 95 | 103 | 85 | 0 | . | . | . | . | . | Yeast autofluor=0
O=[N+]([O-])c1ccc(-c2cn3nc(-c4ccccc4)c(-c4ccccc4)nc3n2)cc1 | 261* | 105 | 171* | 50 | 119 | 0 | . | . | . | . | . | Yeast autofluor=3.1
O=C(CNC(=O)C(c1ccccc1)c1ccccc1)N/N=C\c1ccc(C(=O)O)cc1 | 99 | 97 | 81 | 85 | 97 | 1 | . | . | . | . | .
O=C(N/N=C\c1ccc(Cl)cc1)C1=NOC2COC3(CCN(c4ccc([N+](=O)[O-])cc4)CC3)OCC12 (configuration not stated) | 113 | 110 | 108 | 112 | 110 | 0 | . | . | . | . | .
COc1cccc(NC(=O)CC(=O)c2ccccc2)c1 | 100 | 97 | 98 | 91 | 96 | -1 | 106 | 103 | 100 | 93 | 94
Cc1ccc(-n2nc(C)c3c(C)c(CCC(=O)O)c(C)nc32)cc1C | 100 | 99 | 124 | 84 | 85 | 0 | . | . | . | . | .
COc1ccc(N(CC(=O)NCc2ccco2)C(=O)CCC(=O)Nc2nccs2)cc1 | 103 | 98 | 88 | 97 | 96 | 0 | . | . | . | . | .
CCN1CCN(C(=O)C2=CC(c3ccc(OC)cc3)=NS(=O)(=O)N2C)CC1 | 127 | 83 | 167* | 109 | 91 | 0 | 101 | 103 | 98 | 102 | 101
Oc1ccc(Cl)cc1C=Nc1ccccc1Br | 96 | 103 | 113 | 101 | 100 | 0 | . | . | . | . | .
COc1cc(NC(=O)c2ccccc2[N+](=O)[O-])ccc1NC(=O)c1cc2ccccc2o1 | 118 | 106 | 108 | 106 | 107 | 0 | . | . | . | . | . | Yeast autofluor=0.1
CC(C)C[C@H](NC(=O)Nc1ccc2c(c1)OCCO2)C(=O)O | 99 | 97 | 98 | 106 | 99 | 0 | . | . | . | . | .
COc1ccc(OC)c(S(=O)(=O)N2CCN(c3ccccc3)CC2)c1 | 102 | 98 | 101 | 100 | 103 | 0 | . | . | . | . | .
N#C/C(N=Nc1ccccc1O)=N\Nc1ccccc1O | 92 | 97 | 183* | 74 | 77 | 0 | 138 | 110 | 100 | 110 | 90
On1ccccc1=S | 111 | 97 | 260* | 99 | 100 | 0 | 181* | 118 | 95 | 139 | 95 | Yeast autofluor=0.1
O=C(CC1C[C@H](C(=O)N2CCOCC2)[C@@]2(CCC3CCCC3)c3[nH]c4ccccc4c3CCN2C1=O)NCCN1CCOCC1 (some centres not stated) | 98 | 98 | 94 | 102 | 100 | 0 | . | . | . | . | .
CC(=O)N(C(C)=O)c1ncnc2c1c(-c1ccc(Cl)cc1)nn2C(C)(C)C | 93 | 95 | 96 | 97 | 90 | 0 | 96 | 100 | 98 | 94 | 92 | Yeast autofluor=-0.2
CN1C(=O)[C@@H]2C[C@@]3([C@@]45C[C@H]6C(=O)N(C)[C@@H](Cc7ccccc7)C(=O)N6[C@@H]4Nc4ccccc45)c4ccccc4N[C@H]3N2C(=O)[C@@H]1Cc1ccccc1 | 94 | 99 | 155* | 94 | 129 | 0 | 97 | 96 | 103 | 108 | 100
SMILES | MEP2 TOR yeast | RPL19A-GFP yeast | LAP4 TOR yeast | AGP1 TOR yeast | CIT2 TOR yeast | Efflux pump mplx | LAP4-GFP pick2 | MEP2 cherry2 | RPL19A GFP CP2 | CIT2 GFP CP2 | AGP1 GFP CP2 | others
Cc1ccc(CSc2nnc3ccc(-c4ccncc4)nn23)cc1 | 93 | 98 | 106 | 101 | 96 | 0 | . | . | . | . | .
OC(c1ccc(F)cc1)C(CN1CCOCC1)c1ccccc1 (configuration not stated) | 94 | 99 | 95 | 98 | 96 | 1 | . | . | . | . | .
COc1ccc(OC)c(NC(=O)COC(=O)CN2C(=O)NC3(CCCC3)C2=O)c1 | 98 | 99 | 102 | 104 | 100 | 0 | . | . | . | . | .
CC(=O)Nc1ccc(NC(=O)C(C)OC(=O)CSc2ccc(Br)cc2C)cc1 (configuration not stated) | 103 | 102 | 98 | 106 | 104 | -1 | . | . | . | . | .
COCCCNc1nc(N)c([N+](=O)[O-])c(Nc2cccc(F)c2)n1 | . | . | . | . | . | . | . | . | . | . | . | s288c autofl DR=0.16;TORC1 bypass=3
COc1cc(C2N(c3ccccc3)CCN2c2ccccc2)ccc1OC(C)=O | 99 | 96 | 92 | 78 | 83 | 0 | . | . | . | . | .

Assay outcomes as filed in PubChem.
